# Screening results from PubChem.
# PLK1 PBD block: PLK1 (human) polo-box domain binding inhibition; P53350; Plk1 PBD binding of FITC phosphopeptide, fluorescence polarization; Potency, µM, for inactives: max response, negative = inhibition, hits mostly inhibitors; 360,000 compounds, 2.8% hits; note: series mostly up to about 57 µM; nearly all actives have a fitted effect of over 65% in size
# TDP1 block: TDP1 (human) enzyme inhibition; Q9NUW8; recombinant TDP1, AlphaScreen DNA substrate cleavage; Potency, µM (highest dose often 130 µM), without a hit: top-dose activity change, negative = inhibition, usual class: inhibitors; 350,000 compounds, 0.28% hits; AID 485290; note: nearly all actives have a fitted effect of over 40% in size
#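 Steps: enzyme plus compound, 15 min RT; add biotin/phosphotyrosine-FITC oligonucleotide (15 nM final), react 5 min; add donor/acceptor beads (10 ug/ml final), 10 min; read AlphaScreen. Tdp1 at 1 nM final.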
# TDP1 cell noCPT: qHTS for Inhibitors of human tyrosyl-DNA phosphodiesterase 1 (TDP1): qHTS in cells in absence of CPT; DT40 Tdp1-/- hTDP1 cells, no CPT, ATP luminescence, 48 h; Potency, µM (titrated, usually from 46.2 µM), for inactives: top-dose activity change, negative = growth inhibition, usual class: inhibitors; 420,000 compounds, 15% hits; AID 686978, 2013; note: nearly all actives have a fitted effect of over 55% in size
#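 Cells were dispensed at 400 per well, compounds added by pin tool, plates incubated ≥48 hr at 37 °C, then CellTiter-Glo added for 30 min at room temperature before luminescence reading. Line: DT40 Tdp1-/- complemented with hTDP1; camptothecin omitted.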
# KAT2A inh: inhibitors of human GCN5L2 histone acetyltransferase; Q92830; GCN5L2 HAT assay, ThioGlo1 CoA-SH fluorescence; Potency, µM (top dose mostly 58.9 µM), without a hit: at the top dose activity change, negative = inhibition, usual class: inhibitors; 390,000 compounds, 0.21% hits
#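 Enzyme at 20nM final was mixed with library compounds for 15 min at room temperature. Peptide H3(1-25) at 75uM, acetyl-CoA at 70uM and ThioGlo1 at 50uM were then added. Plates were read immediately and after 20 min (Ex340nm/Em540nm).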
# TDP1 cell CPT: DT40-hTDP1 cell growth loss with CPT; chicken DT40 Tdp1-/-;hTDP1 cells + 20 nM CPT, ATP luminescence, 48 h; Potency, µM (titrated, usually from 46.2 µM), inactives show top-dose activity change, negative = growth inhibition, actives largely listed as inhibitors; 420,000 compounds, 12% hits; note: nearly all actives have a fitted effect of over 55% in size
#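 Cell growth measured by CellTiter-Glo luminescence after a minimum 48 h, 37 C compound exposure with 20 nM CPT in Tdp1-knockout DT40 cells stably expressing hTDP1, seeded 400/well; qHTS titration format.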
# VDR inh: inhibitors of human vitamin D receptor | P11473 | VDR-SRC2-3 peptide fluorescence polarization, 2 h | Potency, µM, for inactives: max response, negative = inhibition, usual class: inhibitors | 400,000 compounds, 0.93% hits
# Target sequence (P11473 whole entry, looked up): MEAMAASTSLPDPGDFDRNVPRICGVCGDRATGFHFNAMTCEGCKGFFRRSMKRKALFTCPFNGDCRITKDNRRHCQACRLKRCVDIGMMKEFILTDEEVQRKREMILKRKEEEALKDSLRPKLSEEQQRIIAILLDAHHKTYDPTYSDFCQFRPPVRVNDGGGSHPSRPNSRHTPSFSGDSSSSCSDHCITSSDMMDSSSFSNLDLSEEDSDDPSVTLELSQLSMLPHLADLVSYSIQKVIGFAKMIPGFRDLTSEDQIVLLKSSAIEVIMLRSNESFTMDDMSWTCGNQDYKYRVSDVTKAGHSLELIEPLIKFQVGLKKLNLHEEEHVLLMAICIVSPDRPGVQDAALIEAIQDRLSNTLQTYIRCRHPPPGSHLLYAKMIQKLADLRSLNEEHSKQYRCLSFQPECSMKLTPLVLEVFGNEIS
#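 FP read-out; VDR + SRC2-3 coactivator peptide; 23 nl compound by pintool; 2 h RT incubation; reagents held at 4 deg C, protected from light.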
# * hit, by the source's call; ? = inconclusive; · = no result given; [ ] = remark or other dose. An excerpt weighted towards active compounds, which were near 18% of everything screened. Calls come from the whole dose curve; as a rule, active = well fitted curve in the direction sought with a large enough effect; inconclusive = small, poorly fitted or top-dose-only effect, or another doubt; inactive = no such curve, though single readings can be large; an effect the other way counts as inactive or inconclusive. % is set by controls: 0 for no effect and ±100 for the full control effect; potency is the fitted concentration of half-maximal effect.
SMILES,PLK1 PBD block,TDP1 block,TDP1 cell noCPT,KAT2A inh,TDP1 cell CPT,VDR inh
COc1cccc(CNC(=O)c2ccc(C3SCCS3)cc2)c1,0%,5%,?,-1%,?,-7%
c1ccc(Nc2c(-c3ccco3)nc3ccccn23)cc1,-2%,3%,23µM*,-30%,?,0%
COc1ccc(C=C2C(=O)c3ccccc3C2=O)cc1O,19µM*,5%,0%,-7%,0%,-7%
Cc1ccc(-c2nc3ccccc3n3nnnc23)cc1,-8%,1%,7.3µM*,-21%,13µM*,5%
O=C(c1ccc2[nH]c(=O)c(=O)[nH]c2c1)N1CCc2ccccc2C1,-3%,-15%,-5%,0%,-1%,5%
CC(=O)c1ccc(NC(=O)c2ccc(CSc3ccccc3)o2)cc1,-11%,3%,?,-10%,16µM*,-7%
COC(=O)c1ccc(/C=N/NC(=O)CNc2cccc(C)c2)cc1,-10%,5%,-25%,9%,-4%,-7%
CC(C)c1nn2c(=O)cc(COC(=O)c3cccc(NC(=O)CCc4ccccc4)c3)nc2s1,·,-4%,-11%,-4%,11%,0%
Cn1c(=S)[nH]c(=O)c2ncc(=O)[nH]c21,-4%,6%,13%,-4%,-1%,6%
Nc1ccc(N2CCOCC2)cc1C(F)(F)F,-16%,-1%,0%,-3%,0%,-10%
CCOC(=O)c1[nH]c(C)c(CCC(=O)Nc2ccc(N(CC)CC)cc2C)c1C,·,-8%,21µM*,-18%,23µM*,3%
CCOC(=O)[C@]12CCCC=C1N(Cc1ccccc1)C(=O)[C@H](CC(=O)NCc1ccc(C)o1)C2,0%,·,?,·,?,·
COC(=O)c1ccccc1NC(=O)Cn1nnc2sc(-c3ccccc3)cc2c1=O,·,9%,2%,-15%,-3%,4%
O=C(Nc1cc(S(=O)(=O)Nc2ccc(Cl)cc2)ccc1N1CCCCC1)c1ccc(F)cc1Cl,9.5µM*,5%,?,-17%,?,-7%
CCCCCCCCCCCCCCCCC(C(=O)O)C(O)(CC(=O)O)C(=O)O (stereo not drawn),·,·,-9%,1.1µM*,17%,10µM*
CC(=O)c1sc(NCc2ccc(C)cc2)nc1C,-23%,-2%[0.0935 µM],-16%,0%,-15%,24%
N#Cc1ccccc1OCC(=O)Nc1nc(-c2ccccn2)cs1,27µM*,·,5.2µM*,·,2.9µM*,·
COCCNC(=O)c1nn(-c2ccc(C)cc2)c(=O)n(C)c1=O,·,-2%,-13%,2%,-7%,4%
CCn1nc(C)c2c(-c3ccccc3)cc(=O)n(C(C)C(=O)Nc3cccc(F)c3)c21 (stereo not drawn),·,6%,?,-15%,?,14%
COc1ccccc1CN=C1NC(=O)C(CC(=O)Nc2ccc(C(C)=O)cc2)S1 (stereo not drawn),-11%,1%,0%,2%,9%,-8%
C[C@@H]1CCCCO[C@@H](CN(C)Cc2ccc(C(F)(F)F)cc2)[C@@H](C)CN([C@H](C)CO)C(=O)c2cc(N(C)C)ccc2O1,-21%,·,23µM*,·,23µM*,·
Cn1nccc1C(=O)NCc1ccc2c(c1)CCN2C(=O)c1ccc(F)cc1,·,8%,?,-14%,?,7%
CC(C)c1ccccc1NC(=O)COC(=O)/C=C/c1cccc([N+](=O)[O-])c1,15µM*,4%,?,1%,?,?
COc1cccc(CN(C)C(=O)c2cc(-c3cccs3)nc3ccccc23)c1,-8%,2%,18µM*,3%,21µM*,5%
COc1ccc(NC(=O)Cn2c(=O)oc3cc(S(=O)(=O)N4CCCC4)ccc32)cc1OC,·,-3%,?,-5%,?,9%
